In paper PMC9838217, “Structure of SALL4 zinc finger domain reveals link between AT-rich DNA binding and Okihiro syndrome”:
Residue numbers refer to the chain shown, from its start.

Experiments:
Assay in all cases: HT-SELEX; high values mean tight binding
Settings in all cases: protein: recombinant; vector His6-GST; dsDNA, one strand shown
SALL4 ZFC4 WT (HT-SELEX) = target: T1, SALL4 ZFC4 WT (HT-SELEX) (Mus musculus, UniProt Q8BX22 870-940)
T1 sequence: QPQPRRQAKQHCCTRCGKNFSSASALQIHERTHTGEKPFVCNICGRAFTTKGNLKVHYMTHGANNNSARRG
Procedure, shortened: (§1)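 In triplicate selections of up to 6 cycles, purified recombinant mouse SALL4 zinc finger cluster 4 (residues 870–940, 1 µg) was incubated 10 min at room temperature with library DNA (1.5 µg, then 200 ng) in 100 µl of 10 mM Tris–HCl pH 7.5, 50 mM NaCl, poly(dI-dC) and DTT, and complexes were captured on Ni2+ beads, washed and PCR-amplified. Sequencing was done on MiSeq with scanning for 6-mers. The binding signal is each canonical k-mer's read fraction, reported as fold change against the initial random library.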

[1] = target: T2, SALL4 ZFC4 R900W (HT-SELEX) (Mus musculus, UniProt Q8BX22 870-940, R900W)
T2 sequence: T1 sequence with R31W
Procedure, shortened: as §1

[2] = target: T3, SALL4 ZFC4 G921D (HT-SELEX) (Mus musculus, UniProt Q8BX22 870-940, G921D)
T3 sequence: T1 sequence with G52D
Procedure, shortened: as §1

Row | Sequence | binding signal (SALL4 ZFC4 WT (HT-SELEX)) [fold-change vs cycle 0] | binding signal [1] [fold-change vs cycle 0] | binding signal [2] [fold-change vs cycle 0]
1 | ATAAGA | 2.45 ± 0.123 | 2.3 ± 0.143 | 1.92 ± 0.245
2 | ACCTCG | 0.423 ± 0.0256 | 0.498 ± 0.00774 | 0.604 ± 0.0431
3 | CTTCGA | 0.707 ± 0.0176 | 0.789 ± 0.0144 | 0.875 ± 0.0344
4 | CAGTAC | 0.772 ± 0.0398 | 0.92 ± 0.0398 | 0.957 ± 0.0386
5 | CTCGAA | 0.675 ± 0.0333 | 0.763 ± 0.0367 | 0.838 ± 0.0207
6 | AAGGGG | 0.527 ± 0.0535 | 0.628 ± 0.0342 | 0.657 ± 0.0321
7 | AGGGCA | 0.305 ± 0.031 | 0.354 ± 0.00942 | 0.51 ± 0.0852
8 | CAGCAC | 0.3 ± 0.0076 | 0.335 ± 0.0156 | 0.476 ± 0.0603
9 | TCCTAA | 1.43 ± 0.0908 | 1.56 ± 0.119 | 1.46 ± 0.14
10 | CACCTA | 0.824 ± 0.0556 | 0.915 ± 0.0444 | 0.976 ± 0.0474
11 | GAAGTC | 0.797 ± 0.0523 | 0.906 ± 0.0176 | 0.953 ± 0.00992
12 | ATCAGC | 0.664 ± 0.0167 | 0.738 ± 0.048 | 0.836 ± 0.0337
13 | ACACAA | 1.07 ± 0.0495 | 1.2 ± 0.0676 | 1.19 ± 0.0605
14 | ATTGCA | 1.16 ± 0.0389 | 1.12 ± 0.0435 | 1.18 ± 0.0324
15 | CAGATC | 0.723 ± 0.0477 | 0.849 ± 0.0155 | 0.964 ± 0.0486
16 | AAAATG | 1.68 ± 0.0946 | 1.56 ± 0.0588 | 1.46 ± 0.0958
17 | TAAATA | 3.77 ± 0.207 | 2.47 ± 0.107 | 2.11 ± 0.184
18 | CACCAC | 0.402 ± 0.0296 | 0.465 ± 0.0324 | 0.587 ± 0.0576
19 | CAATGC | 0.595 ± 0.019 | 0.673 ± 0.0218 | 0.807 ± 0.0224
20 | CTGAGA | 0.788 ± 0.03 | 0.922 ± 0.033 | 0.951 ± 0.0498
21 | CATTGA | 1.25 ± 0.0236 | 1.39 ± 0.0271 | 1.35 ± 0.0347
22 | AACTGG | 0.7531 ± 0.00684 | 0.889 ± 0.0264 | 0.904 ± 0.0346
23 | TACAGA | 1.3 ± 0.0338 | 1.38 ± 0.0448 | 1.33 ± 0.0789
24 | AGCCTG | 0.325 ± 0.0218 | 0.402 ± 0.0338 | 0.531 ± 0.0708
25 | ACGGTA | 0.715 ± 0.031 | 0.817 ± 0.0376 | 0.852 ± 0.0147
26 | ACGTCC | 0.359 ± 0.021 | 0.454 ± 0.0124 | 0.562 ± 0.0557
27 | CGAGTC | 0.379 ± 0.0123 | 0.4362 ± 0.00406 | 0.578 ± 0.0547
28 | AGGGAC | 0.483 ± 0.0313 | 0.559 ± 0.0327 | 0.674 ± 0.0751
29 | CGGAGA | 0.359 ± 0.025 | 0.45 ± 0.0336 | 0.543 ± 0.0379
30 | GTACAC | 0.768 ± 0.0559 | 0.868 ± 0.0144 | 0.9395 ± 0.00736
